# This is a sample that favours compounds with a hit; in the whole collection about 19% have one here.
# IL1B secr inh – blocks inflammasome-driven IL-1 beta release. THP-1 LPS/ATP IL-1B secretion, AlphaLISA, 16 h; active compounds read low. activity change, % at 57.5 µM. 4.7% of 360,000 active. AID 743279; in the data active = activity change below about -50%; inconclusive = mostly about -30% to -49%
#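 THP-1 cells pretreated 1 hr with compounds (up to 57.5 uM final), then stimulated with LPS (250 ng/mL final) plus ATP (1.25 mM final); secreted IL-1B measured by AlphaLISA after 16 hr, decreased signal indicating inhibition.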
# HT1080NT lethal – kills 2HG-producing HT-1080-NT fibrosarcoma cells; HT-1080-NT fibrosarcoma viability, CellTiter-Glo ATP luminescence, 48 h; Potency, µM (top dose mostly 46.1 µM), for inactives: at the highest dose activity, negative = less viability, hits mostly cytotoxic; 1.6% of 360,000 active; AID 686970;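 note: NT is the 2HG producing partner of a matched IDH1 knockdown line; potency is the fitted concentration of half-maximal effect; 0% = DMSO-treated cells and -100% = media-only wells without cells; nearly all actives have a fitted effect of over 55% in size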
#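 Toxicity toward the 2HG-producing NT line was scored as %Activity, normalised to DMSO and no-cell wells, from CellTiter-Glo luminescence after 48 hours' treatment.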
# TDP1 cell CPT – DT40-hTDP1 cell growth loss with CPT; chicken DT40 Tdp1-/-;hTDP1 cells + 20 nM CPT, ATP luminescence, 48 h; Potency, µM (highest dose often 46.2 µM), for inactives: at the top dose activity change, negative = growth inhibition, hits mostly inhibitors; 12% of 420,000 active; AID 686979; note: potency is the fitted concentration of half-maximal effect; nearly all actives have a fitted effect of over 55% in size
#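 Chicken DT40 Tdp1-/- cells stably complemented with human TDP1 were seeded at 400 cells/well in medium containing 20 nM camptothecin, exposed to pin-transferred compounds, and grown at 37 °C for at least 48 hr. Viability was read as ATP luminescence.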
# TDP1 cell noCPT – qHTS for Inhibitors of human tyrosyl-DNA phosphodiesterase 1 (TDP1): qHTS in cells in absence of CPT | DT40 Tdp1-/- hTDP1 cells, no CPT, ATP luminescence, 48 h | Potency, µM (highest dose often 46.2 µM), for the others: at the top dose activity change, negative = growth inhibition, actives largely listed as inhibitors | 15% of 420,000 active | AID 686978, 2013; note: potency is the fitted concentration of half-maximal effect; nearly all actives have a fitted effect of over 55% in size
#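 Luminescent ATP content (CellTiter-Glo) served as the growth readout. Knockout chicken DT40 cells expressing human TDP1 were exposed to compounds without camptothecin for a minimum 48 hr at 37 °C.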
# ELG1 repair inh – ELG1-dependent DNA repair inhibition. 2.3% of 330,000 active. Potency, µM (series often up to 46.1 µM), inactives show at the highest dose activity change, negative = inhibition, most hits filed as inhibitors. AID 504467. HEK293T ELG1-luciferase reporter, luminescence, 16 h; DNA damage induced by 5-fluorouridine; note: potency is the fitted concentration of half-maximal effect; nearly all actives have a fitted effect of over 55% in size
#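 DMSO vehicle served as the neutral condition. Each well held 2,000 cells given 5-fluorouridine plus compound; after 16 hr at 37 °C/5% CO2, ONE-Glo was added and luciferase measured 30 min later.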
# HT1080 IDH1KD tx – kills HT-1080 cells with IDH1 knockdown | 2% of 360,000 active | Potency, µM (doses to about 46.1 µM), without a hit: top-dose activity, negative = toxicity, hits mostly cytotoxic | HT-1080 IDH1 knockdown viability, ATP luminescence, 48 h;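 note: potency is the fitted concentration of half-maximal effect; 0% = DMSO wells and -100% = cell-free medium wells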
#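 Assay cells: HT-1080 with IDH1 knockdown, 750 per well, RPMI/5% FBS. Exposure: 48 h at 37 °C following 2 h pre-incubation. Read: CellTiter-Glo luminescence; fitted concentration-response, curve class assigned.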
# * hit, by the source's call; ? = inconclusive; / = no result given; ! = not confirmed by another sample; [ ] = dose if it differs, or a comment. Unless noted, calls come from the whole dose curve; as a rule, active = well fitted curve in the direction sought with a large enough effect; inconclusive = small, poorly fitted or top-dose-only effect, or another doubt; inactive = no such curve, though single readings can be large; an effect the other way counts as inactive or inconclusive. Unless noted, % is set by controls: 0 for no effect and ±100 for the full control effect.
SMILES,IL1B secr inh,HT1080NT lethal,TDP1 cell CPT,TDP1 cell noCPT,ELG1 repair inh,HT1080 IDH1KD tx
COc1ccc(S(=O)(=O)N(C)C)cc1NC(=O)C1CCN(c2ncnc3sc(C)c(C)c23)CC1,-15,-15%,21µM*,9.2µM*,/,-29%
CCN(CC)CCNC(=O)c1c2c(nc3ccccc13)C(=O)N(C1CCCCC1)C2,/,/,-7%,7%,/,/
CNC(=O)c1c(NC(=O)c2cc(-c3cc(C)c(C)cc3O)n[nH]2)sc2c1CCCC2,17,4%,?,?,-11%,10%
O=C(C1CCN(S(=O)(=O)c2c(Cl)cccc2Cl)CC1)N1CCCC1,14,-4%,-15%,-24%,21%,-11%
CCc1ccc(C=C2SC(=S)N(CCCC(=O)Nc3ccc(C(=O)O)cc3)C2=O)cc1,-6,-29%,?,18µM*,/,-29%
Clc1ccc(OCCn2c(-c3ccco3)nc3ccccc32)cc1,0,-5%,?,?,-16%,-24%
O=C(c1cccs1)N(CC1CCCO1)c1nc(-c2ccccc2)cs1 (stereo not given),-29,-8%,21µM*,?,?,-8%
CC(C)c1ccc(NC(=O)COc2ccc(C3SCCS3)cc2)cc1,13,0%,?,23µM*,-2%,-6%
CNn1cnc2ccsc2c1=O,-8,5%,5%,4%,?,5%
CCN1CCN(CCCNC(=O)c2ccc3c(c2)NC(=O)/C(=C\c2cccc(C)c2)S3)CC1,-87*,?,16µM*,?,-29%,7%
CS/C(N)=N/N=C/c1cc(C)ccc1O,-26,0%,-3%,?,?,-11%
CCCCNC(=O)c1ccc(S(=O)(=O)c2ccc(Cl)cc2)c(NC(C)=O)c1,15,3%,-16%,-8%,-16%,-1%
O=C(COC(=O)CCc1ccccc1)Nc1ncc(Cl)cc1Cl,-9,1%,-2%,-5%,16%,-16%
COc1cccc(OC)c1C(=O)Nc1ccc(C(=O)c2ccncc2)cc1,5,7%,13µM*,?,-7%,1%
CCC(C)(C)C1CCc2c(sc(N)c2C(N)=O)C1 (stereo not given),-15,-3%,21µM*,21µM*,-20%,-10%
O=c1[nH]c(SCc2nc3ccccc3c(=O)n2-c2ccccc2C(F)(F)F)nc2ccccc12,-81*,-7%,16µM*,?,18µM*,-14%
CCOC(=O)c1[nH]c2c(c1C)C(=O)CC(c1ccc(OCC)c(OC)c1)C2 (stereo not given),-27,?,-25%,?,0%,?
CC1=C(C)CC(C(=O)NCc2cccc(Cl)c2)C(C(=O)O)C1 (stereo not given),/,/,/,/,1%,/
COc1ccc(NC(=O)c2ccc3c(=O)n(-c4ccc(OC)cc4OC)c(=S)[nH]c3c2)c(OC)c1,-11,0%,23µM*,21µM*,?,-4%
CC(C)CNS(=O)(=O)c1cc(C(=O)N2CC(C)OC(C)C2)c(Cl)cc1Cl (stereo not given),-1,12%,?,23µM*,3%,-4%
COc1cc(/C=c2\[nH]c(=O)/c(=C/c3cc(OC)c(OC)c(OC)c3)[nH]c2=O)cc(OC)c1OC,/,/,-4%,?,/,/
O=C(Nc1ccc2oc(-c3cccnc3)nc2c1)c1ccccc1F,/,/,-20%,-19%,/,/
CC(=O)N1c2ccc(S(=O)(=O)NCCC(=O)Nc3ccc(OC(F)(F)F)cc3)cc2CC1C (stereo not given),21,1%,18µM*,?,?,0%
CC[n+]1c(C)sc2sc3ccccc3c21,/,/,/,/,-5%,/
COc1ccc(N2CCN(C(=O)C3CCCN(S(=O)(=O)c4ccc(C)cc4)C3)CC2)cc1 (stereo not given),-2,2%,9.2µM*,9.2µM*,21µM*,7%
SMILES,IL1B secr inh,HT1080NT lethal,TDP1 cell CPT,TDP1 cell noCPT,ELG1 repair inh,HT1080 IDH1KD tx
CCOC(=O)N1CCC(n2c(SCC(=O)c3ccccc3)nc3ccsc3c2=O)CC1,-16,1%,2.6µM*,2.9µM*,?,10%
CCCCc1c(O)nc(SCC(=O)c2ccccc2)n(-c2ccccc2OC)c1=O,/,6%,-9%,8.2µM*,-2%,18%
COC(=O)Cn1c(=NC(=O)c2ccc(OC)cc2)sc2cc(OC)ccc21,-4,0%,?,9.2µM*,-15%,9%
O=C(Cc1cccc2ccccc12)N/N=C/c1ccc(F)cc1,22,-29%,?,?,8%,-35%
C[C@@H]1CN([C@H](C)CO)C(=O)c2cc(Br)cnc2O[C@@H]1CN(C)C(=O)c1cccc(F)c1,11,24%,2%,-1%,/,13%
CCCCOC(=O)c1cc2c(cn1)[nH]c1ccccc12,/,/,21µM*!,18µM*,/,/
CNCC[C@@H](Oc1ccccc1C)c1ccccc1,?,?,?,24µM*,/,?
C#CCN1Cc2ccccc2Oc2cc(Br)ccc2S1(=O)=O,27,0%,-21%,-24%,-6%,-2%
O=C(NC(=S)NCC1CCCO1)c1ccccc1Br (stereo not given),6,13%,9%,12%,7%,20%
COc1ccc(S(=O)(=O)NCc2nc(N3CCCC3)c3cccc(C)c3n2)cc1OC,/,/,4%[9.04 µM],-12%,/,/
COc1ccc(NC(=O)C2CCC(CNS(=O)(=O)c3ccc(Br)s3)CC2)cc1OC (stereo not given),/,/,3%,-16%,/,/
COc1ccc(-c2nnc(SCC(=O)c3cc(C)n(Cc4cccs4)c3C)o2)cc1,-3,-3%,-10%,-19%,3%,-3%
CCn1cc(C(=O)NCc2ccccc2Cl)c(=O)c2cc(S(=O)(=O)N3CCc4ccccc4C3)ccc21,/,/,-18%,?,/,/
Cc1cccc(NC(=S)NC(C)C(c2ccccc2)N2CCN(C)CC2)c1C (stereo not given),-50*,-8%,?,26µM*,?,-11%
Cc1ccc(-c2nonc2NC(=O)c2ccc(F)cc2)cc1C,/,/,?,-74%,/,/

# Source: PubChem (National Center for Advancing Translational Sciences (NCATS))
